# Most compounds without a hit are left out; they make up all but 12% or so of the library.
# Sm TGR inh = S. mansoni TGR enzyme inhibition | Potency, µM (series often up to 114 µM), inactives show at the highest dose activity change, negative = inhibition, most hits filed as inhibitors | 3% of 360,000 active | Q962Y6 | purified TGR, DTNB reduction, TNB absorbance 405 nm; active = well fitted inhibition curve with a large enough effect; inconclusive = small, poorly fitted or top-dose-only effect; inactive = no such curve, though single readings can be large or run the other way; also: potency is read from the fitted curve at half-maximal effect; % is scaled to controls: 0 for no effect and ±100 for the full control effect; nearly all actives have a fitted effect of over 60% in size
#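 Kinetic colorimetric format: TGR-catalysed, NADPH-driven DTNB reduction monitored via TNB absorbance. Enzyme dispensed at 20 nM; compound exposure 15 min at room temperature before reaction start.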
# Cycloheximide cs = counter-screen hit for Shiga toxin inhibitors, cycloheximide | 12% of 300,000 active | cell reporter, cycloheximide protein synthesis inhibition counterscreen | max response, % | AID 2314; in the data active = max response mostly above about 13%, no sharp cut-off; inactive = mostly below about 14%; also: read at 38.3 µM for the half of the compounds with a filed dose; 0% is about no effect
# Shiga toxin inh = inhibitors of Shiga toxin in Vero cells. Vero cells, Shiga toxin protein synthesis inhibition reporter. inhibition, % at 38.7 µM. 9.2% of 290,000 active. AID 2315; in the data active = inhibition mostly above about 28%, no sharp cut-off; inactive = mostly below about 43%; also: 0% is about no effect
# FMDV inh = antivirals against foot and mouth disease virus | FMDV antiviral cell-based qHTS | Potency, µM (top dose mostly 57.9 µM), without a hit: at the highest dose activity change, negative = inhibition, hits mostly inhibitors | 1.2% of 410,000 active; calls by dose curve; tested in HEK293T cells; also: read-out not given here; potency is read from the fitted curve at half-maximal effect; % is scaled to controls: 0 for no effect and ±100 for the full control effect; nearly all actives have a fitted effect of over 45% in size
# * marks the source's active call; other numbers are inactive results; i = inactive; ? = inconclusive; / = no result given; + = active, no number.
SMILES,Sm TGR inh,Cycloheximide cs,Shiga toxin inh,FMDV inh
CC(=O)Nc1ccc(NC(=O)Cc2ccc(-c3ccccc3)cc2)cc1,3%,13,13,-3%
Cc1ccc(/C(N)=N/OC(=O)CCC2CCCCC2)cc1,3%,14*,38,44%
CCC(=O)N1CCc2cc(Br)cc(S(=O)(=O)CCC(=O)NCc3ccco3)c21,?,-2,-8,17%
Brc1ccc(C2=N[C@@H](Cc3ccccc3)CO2)cc1,/,57*,+,/
O=C(c1cc2cc(Br)ccc2o1)N1CCOCC1,-13%,19*,50*,0%
Cc1cccc(CNC(=O)c2cnn(-c3nccc(-c4cc5ccccc5o4)n3)c2C2CC2)n1,/,/,/,-22%
COCCC(=O)N1CCC(Oc2ccc(C(=O)NCCC3=CCCCC3)cc2)CC1,-5%,19*,29,-1%
CCC1OC2(C)C(O)C(/C=C/C=C/C=C/c3oc(=O)cc(OC)c3C)OC1(C)C2OC(C)=O (stereo unspecified),/,-6,13,/
CC(=O)Nc1ccc(C(=O)N2CCN(C(=O)c3ccco3)CC2)cc1,-30%,-4,-25,/
Cc1cc(OCCSc2nnc(-c3cccs3)n2C)ccc1Cl,-8%,9,21,-10%
CCS(=O)(=O)N1CC(=O)N(c2ccc(Cl)cc2C)C(C)(C(=O)NC2CCCCCC2)C1 (stereo unspecified),-3%,/,/,-1%
O=C(OCC#CCSc1nnc(-c2cccc3ccccc23)s1)c1cccs1,1%,/,/,/
O=C(N/N=C/c1c(O)n(CCc2ccccc2)c(=O)[nH]c1=O)c1ccccc1O,-36%,24*,29,3%
O=C(Nc1ccccc1)N1CCN(C(=O)c2nsc3ccccc23)CC1,-11%,/,/,0%
COc1cccc(NC(=O)Nc2ccncc2)c1,3%,17*,23,0%
CCc1c(C)nc(SCc2nc(-c3ccccc3C)no2)[nH]c1=O,8%,/,/,-12%
CC(C)c1ccc(NC(=O)C2CCCN2S(=O)(=O)c2ccc3nc(-c4ccccc4)[nH]c3c2)cc1 (stereo unspecified),-15%,/,/,-6%
COC(=O)c1cc(NC(=O)c2cc3sccc3n2Cc2ccc(Cl)cc2)cc(C(=O)OC)c1,8%,/,/,-23%
CCN(CC)S(=O)(=O)c1ccc2c(c1)N(CC(=O)Nc1ccc(OC)cc1)C(=O)CS2,-21%,/,/,7%
COc1ccc(OC)c(NC(=O)c2csc(Cl)c2OC)c1,10%,21*,14,7%
Cc1c(CCC(=O)N2CCC[C@H]2C(=O)O)c(=O)oc2c(C)c3oc4c(c3cc12)CCCC4,-10%,8.5*,5,0%
CCOC(=O)C1(Cc2ccc(OC)cc2)CCN(C(=O)CCn2cccn2)CC1,2%,30*,88,12%
O=C(CSc1nc(-c2ccccc2)ns1)NCC1CCCO1 (stereo unspecified),-3%,45*,65*,16%
O=c1oc2ccccc2c(O)c1C=NCc1ccccn1,1%,8,8,7%
Cc1ccc(NCc2nc3ccccc3n2C)c(C)c1,3%,23*,45*,-1%
SMILES,Sm TGR inh,Cycloheximide cs,Shiga toxin inh,FMDV inh
Cc1ccc(S(=O)(=O)NCc2ccccc2)cc1C(=O)N1CC(C)CC(C)C1 (stereo unspecified),-12%,/,/,12%
COc1ccc(-c2nnc3c4ccccc4c(C)nn23)cc1,2%,28*,96,26%
CC(C)Oc1ccc(CNC(=O)C(C)n2ccc3cc(S(=O)(=O)N4CCCCCC4)ccc32)cc1 (stereo unspecified),0%,/,/,15%
Cc1cc(NCCOCCO)n2ncc(-c3ccc(Cl)cc3)c2n1,2%,23*,74*,12%
CC1CC(Nc2ccccc2N)=CC(=O)O1 (stereo unspecified),0%,28*,48*,30%
Cc1ccc(S(=O)(=O)c2nc(S(=O)(=O)c3ccc(C)cc3)c(NCCCOC(C)C)s2)cc1,-8%,/,/,7%
Cc1ccccc1C(=O)N1CCc2cc(-c3nc(NC(=O)Cc4ccc5c(c4)OCO5)sc3C)ccc21,0%,24,12,?
CN(C)c1ccc(C(=O)/C=C/c2cccnc2)cc1,-30%,46*,82*,-16%
COc1ccc(-c2noc(N3CCC(C(=O)Nc4cccc(OC)c4)CC3)n2)cc1,11%,11*,25*,-22%
Cc1ccsc1/C=N/Nc1nc(=O)[nH]nc1C,-5%,34*,112*,7%
CCOC(=O)c1ccccc1NC(=O)N(Cc1ccco1)C1CCN(C(C)=O)CC1,2%,/,/,-27%
COc1ccc(-n2cc(-c3ccccc3)c3c(N4CCCC(C)C4)ncnc32)cc1 (stereo unspecified),0%,/,/,-22%
C=CCn1c(SCC(N)=O)nc2sc3c(c2c1=O)CCC3,84%,1,-11,-12%
CCN(CC)C(=O)COc1ccc(Br)cc1Cl,-7%,-3,-3,-9%
Clc1ccc2c(N/N=C/c3cccnc3)ccnc2c1,0%,17*,24,5%
Cn1cc(SCC(=O)NCC2CCCO2)c2ccccc21 (stereo unspecified),5%,-1,-6,-11%
C=C1CC2C(CCC3(C)C2CCC3(O)C(C)=O)C2(C)CCC(=O)C=C12 (stereo unspecified),-17%,-3,-15,25µM*
CCc1cc2c(=O)n(Cc3ccco3)c(SCC(=O)N3CCCc4ccccc43)nc2s1,25µM*,19*,48,-14%
O=C(c1ccco1)N1CCC2(CC1)CCN(c1ccccc1)CC2,/,/,/,-11%
CCCOc1ccc(CNC(=O)CCCn2nc(C)c3sc4ccccc4c3c2=O)cc1,39%,/,/,-4%
CC(C)/C=N/Nc1nc(-c2ccc(Br)cc2)cs1,1%,31*,54*,26%
Cc1cccc(-n2c3nc(=O)[nH]c(=O)c-3cc3c(Cl)cccc32)c1C,-16%,/,/,?
CCc1ccc(NC(=O)Cn2c(=O)n(Cc3ccco3)c(=O)c3cccnc32)cc1,-15%,/,/,-2%
CCCCNC(=S)NNC(=O)c1nn(C)c(C)c1Cl,?,29*,74*,14%
c1cncc(CNc2nc(-c3ccoc3)nc3ccccc23)c1,/,/,/,-13%
SMILES,Sm TGR inh,Cycloheximide cs,Shiga toxin inh,FMDV inh
Cc1cccc(C(=O)Nc2cccnc2Cl)c1,2%,12*,16,28%
COc1cc(O)c(CC=C(C)C)c(O)c1C(=O)CCc1ccc(O)cc1,-16%,-6,26*,-10%
COc1cccc(-n2nnc3c(=O)n(Cc4cccc(C)c4)cnc32)c1,9%,24*,17,-1%
COc1ccc(C(=O)N=c2sccn2C)cc1,0%,33*,71*,50%
Fc1cccc(Cl)c1Cn1nnc(-c2ccc3c(c2)OCO3)n1,-1%,62*,146*,57%
c1c2c(cc3sc(N4CCOCC4)nc13)OCCO2,1%,14*,48,-86%
O=C(O)CC1SC(N/N=C/c2ccc(Br)cc2)NC1=O (stereo unspecified),-1%,44*,79*,-7%

# High-throughput results (PubChem)
